The values that follow come from PubChem BioAssay AID2013 (Sanford-Burnham Center for Chemical Genomics, 2009).

Several values for one entry are separate records, joined by “and”; a condition that tells them apart may be missing. Identical values can stand only once. Among all 290,000 compounds or so, about 370 (0.13%) were called active.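 How the source made its calls: active means spots per cell inhibited over 60%, with over 100 cells counted and total cytoplasm intensity under 500,000; inconclusive means wells with under 100 cells, flagged as likely toxic; inactive means the rest.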 What follows is part of a selection rich in actives, with near analogues and random picks from the rest. Potency and affinity values are given separately. Where a structure was tested more than once in an assay, its records may differ in their call.

The term inhibition denotes the change of the read-out against control, counted positive when it falls.

The target in the experiment is G-protein coupled receptor 55 (Homo sapiens) (UniProt Q9Y2T6). The experiment is described as follows: inhibition of LPI-stimulated GPR55 beta-arrestin translocation – imaging, U2OS, beta-arrestin-GFP, LPI agonist, primary screen (AID 2013).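 Further: U2OS cells stably carrying GPR55 and arrestin-GFP stimulated by 5 µM LPI near EC80; imaged beta-arrestin-GFP aggregate spots per cell after agonist stimulation; plate controls were LPI-stimulated DMSO wells for no effect and DMSO wells without LPI for full effect.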 Conditions: LPI antagonism, at 10 µM, stronger effect = higher value.
G-protein coupled receptor 55 (Homo sapiens), sequence (Q9Y2T6 whole entry, looked up): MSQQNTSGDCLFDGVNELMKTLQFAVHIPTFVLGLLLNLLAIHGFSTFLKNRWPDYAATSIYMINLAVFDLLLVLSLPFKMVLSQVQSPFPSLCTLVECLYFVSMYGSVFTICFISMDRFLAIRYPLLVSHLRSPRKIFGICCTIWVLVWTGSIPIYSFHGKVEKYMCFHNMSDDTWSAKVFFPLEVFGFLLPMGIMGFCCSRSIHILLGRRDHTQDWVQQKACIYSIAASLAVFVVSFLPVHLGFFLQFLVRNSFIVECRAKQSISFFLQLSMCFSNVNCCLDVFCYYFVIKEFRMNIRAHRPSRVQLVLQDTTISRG
On to `Cc1ccccc1NC(=O)CSC(N)=O`, for which the inhibition is 1.9% (inactive).

Regarding `O=C(Nc1ccccc1)C(Cl)C(=O)c1ccccc1` (stereo not drawn), the inhibition is 6.1% (inactive).

On to `CC(C)c1nc(N2CCN(C(=O)c3ccco3)CC2)c2c3c(sc2n1)CCCC3`, for which the inhibition was 98.6% (inactive).

Regarding `CCOc1ccc(N(C)S(=O)(=O)c2ccc3[nH]cc(C(=O)NCC4CCCO4)c(=O)c3c2)cc1` (stereo not drawn), the inhibition was 8.3% (inactive).

In the case of `Cc1c(Br)c([N+](=O)[O-])nn1CC(=O)N1CCN(C23CC4CC(CC(C4)C2)C3)CC1`, the inhibition is 10.9% (inactive).

With `CC(C)CC(=O)NNC(=O)c1ccc(Cl)cc1`, the inhibition was 4.3% (inactive).

In the case of `COc1ccc(NS(=O)(=O)c2ccc3nc(COc4ccc5ccccc5c4)[nH]c3c2)cc1`, the inhibition was 20.6% (inactive).

On to `COc1ccc(CN(CCC#N)C(=S)NC(=O)c2ccccc2)cc1`, for which the inhibition is 21.1% (inactive).

Regarding `O=C(Nc1ccccc1)c1ccccc1NC(=O)C1CCCCC1`, the inhibition was -8.2% (inactive).

For the compound `COc1cc(/C=C2\C(=O)N(c3ccc(NC(C)=O)cc3)N=C2c2ccccc2)ccc1O`, the inhibition was 89.7% (active).

`O=C1/C(=C/c2ccc([N+](=O)[O-])cc2)C=C(c2ccccc2)N1c1ccccc1`: the inhibition is 25.9% (inactive).

On to `COC(=O)c1ccccc1SCc1csc(C)n1`, for which the inhibition was 5.7% (inactive).

With `O=C(O)Cc1cc(I)c(Oc2ccc(O)c(I)c2)c(I)c1`, the inhibition is 6.9% (inactive).

As for `N=c1c(C(=O)NCc2ccco2)cc2c(=O)n3ccccc3nc2n1C1CCCC1`, the inhibition was 7.5% (inactive).

Turning to `CCN(c1ccccc1)S(=O)(=O)c1ccc(Cl)nc1`, the inhibition is -13.7% (inactive).

Consider `COC(=O)C1=C(C)N(Cc2ccccc2)C(=NCCc2ccccn2)N[C@H]1c1cccc(F)c1`, for which the inhibition is 38.8% (inactive).

As to `CCOC(=O)CSc1nnc(Cn2nnc(-c3ccccc3)n2)n1CC`, the inhibition was 16% (inactive).

Consider `COc1cccc(NC(=O)c2cccc(C(=O)Nc3cccc(OC)c3)c2)c1`, for which the inhibition is -0.6% (inactive).

As for `COc1ccc(C(CCNC(C)c2ccccc2)C(C)C)cc1` (stereo not drawn), the inhibition is 15.3% (inactive).

With `CN1CC2(C)CN(C(c3ccccc3)c3ccccc3)CC(C)(C1)C2O` (stereo not drawn), the inhibition is 5.6% (inactive).

Turning to `CC12CCC(C(=O)N(Cc3ccccc3)Cc3ccccc3)(OC1=O)C2(C)C` (stereo not drawn), the inhibition was 3.1% (inactive).

As to `CC1CN(S(=O)(=O)c2ccc(NC(=O)CCN3C(=O)c4ccccc4C3=O)cc2)CC(C)O1` (stereo not drawn), the inhibition is 4.4% (inactive).

For the compound `O=[N+]([O-])c1c(Nc2cccc(O)c2)cc(Cl)c2nonc12`, the inhibition is 77.1% (active).

For `CCN1CC2=C(OC(N)=C(C#N)C2c2cccs2)/C(=C\c2cccs2)C1` (stereo not drawn), the inhibition is 13.2% (inactive).

On to `O=C(Nc1ccccc1Cl)Nc1ccccc1Cl`, for which the inhibition was 1.2% (inactive).

Take `NC(=O)CSc1n[nH]c(-c2ccco2)n1`: the inhibition was 8.2% (inactive).

Turning to `CC(C(=O)NCc1cccs1)N1C(=O)c2ccccc2C1=O` (stereo not drawn), the inhibition was 17.5% (inactive).

For the compound `Cc1c(CCOC(=O)CC23CC4CC(CC(C4)C2)C3)sc[n+]1CC(=O)c1ccc(Br)cc1`, the inhibition is 58.4% (inactive).

For `CN(C)CC(C)(C)CNS(=O)(=O)c1ccc(Cl)s1`, the inhibition is 2.9% (inactive).

For the compound `Cc1nc2ccc(S(=O)(=O)N3CCCCC3)cc2s1`, the inhibition was -5.9% (inactive).

`O=S1(=O)CCC(NC(=S)SCc2ccccc2Br)C1` (stereo not drawn): the inhibition was 8.1% (inactive).

With `OCCNc1nc(NCc2ccccc2)c2ccccc2n1`, the inhibition is -6.4% (inactive).

On to `Cc1c(Nc2cc(N3CCOCC3)c3nonc3c2[N+](=O)[O-])c(=O)n(-c2ccccc2)n1C`, for which the inhibition is 18.1% (inactive).

For `COc1ccc(C(=S)N2CCOCC2)cc1OC(=O)c1ccc([N+](=O)[O-])cc1[N+](=O)[O-]`, the inhibition is 6.8% (inactive).

With `C=CCN1C=CC(=C/C=C(/C#N)C(=O)OCC)C=C1`, the inhibition is 4.5% (inactive).

For `Cn1cccc1/C=N/N1CCN(Cc2ccccc2Cl)CC1`, the inhibition is -2.2% (inactive).

In the case of `O=[N+]([O-])c1ccc(N/N=C2\CC3CC=CC23)cc1` (stereo not drawn), the inhibition was -7.7% (inactive).

With `O=C(CSc1ccc(F)cc1)NC12CC3CC(CC(C3)C1)C2`, the inhibition was -6% (inactive).

Regarding `Cc1cccc(N(C)C(=O)c2cc(S(=O)(=O)N3CCc4ccccc43)cn2C)c1`, the inhibition was 8.9% (inactive).

For the compound `CC1=C(C(=O)OCc2ccccc2)C(c2ccc3ccccc3c2)NC(=O)N1CCCC(=O)O` (stereo not drawn), the inhibition is 1.7% (inactive).

Take `CN(C)c1ccc(C(=O)OCC(=O)Nc2ccc(N3CCOCC3)cc2)cc1`: the inhibition is 0.2% (inactive).

On to `COc1ccc(-n2cnnc2SCC(=O)Nc2ccc(C(N)=O)cc2)cc1`, for which the inhibition is -2.8% (inactive).

As to `Cc1cc(O)c(C(C)C)cc1C1(c2cc(C(C)C)c(O)cc2C)OC(=O)c2ccccc21`, the inhibition was 6.1% (inactive).

Regarding `Cn1nc(C(=O)NCc2ccco2)c2ccccc2c1=O`, the inhibition was -3.1% (inactive).

For the compound `COC(CNC(=O)c1coc2nc3ccccc3nc12)OC`, the inhibition is -2.8% (inactive).

For the compound `COc1ccccc1NC(=O)Nc1ccnn1C1CCCCC1`, the inhibition was 0.2% (inactive).

Regarding `O=C(NC(=S)NCCC1=CCCCC1)c1ccc(Br)o1`, the inhibition is 4.9% (inactive).

Take `COC(=O)[C@H](Cc1ccccc1)NC(=O)N1CCCCC1C` (stereo partly drawn): the inhibition is 11.9% (inactive).

On to `Cc1cc(NC(=O)NC2CCCN2S(=O)(=O)c2ccc(Cl)cc2)no1` (stereo not drawn), for which the inhibition was 8.3% (inactive).

Regarding `CCc1nonc1NC(=O)c1oc2ccccc2c1C`, the inhibition was 10% (inactive).

`Cc1cc(NC(=O)CSc2nnc(C)o2)no1`: the inhibition was 4.5% (inactive).

Regarding `N[C@@H](Cc1ccc(O)c(I)c1)C(=O)O`, the inhibition was 8.6% (inactive).

With `COC(=O)c1cnc(SCC(=O)c2ccccc2)n1C`, the inhibition was 2% (inactive).

`O=C(Nc1ccc(Nc2ccccc2)cc1)c1ccc(Cl)c([N+](=O)[O-])c1`: the inhibition was 12% (inactive).

On to `COc1ccc(C(=O)NCC(=O)N2CCC3(CC2)NCCc2[nH]cnc23)cc1`, for which the inhibition was -11.2% (inactive).

In the case of `O=C(Oc1ccc(N2C(=O)C3C4CCC(C4)C3C2=O)cc1)c1ccco1` (stereo not drawn), the inhibition was 15.6% (inactive).

With `COc1ccc(-c2c(-c3ccc(O)cc3O)n[nH]c2C)cc1OC`, the inhibition is 7% (inactive).

On to `CC(c1nnnn1C(C)(C)C)N(Cc1cccnc1)Cc1ccccc1Cl` (stereo not drawn), for which the inhibition was 11.1% (inactive).

For `COC(=O)C1=CC(C(=O)c2cccs2)=NN(c2ccc(OC)cc2)C1C(=O)OC` (stereo not drawn), the inhibition is 7.5% (inactive).

`COC(=O)C1=C(C)N(Cc2ccc(OC)cc2)C(=O)/C1=C\c1ccco1`: the inhibition was 0.4% (inactive).

As to `Cc1cc(C2(c3ccc(O)c(C)c3)OC(=O)c3ccccc32)ccc1O`, the inhibition is 83.2% (active).

For `Nc1c2c(nn1-c1ccc(F)cc1)CSC2`, the inhibition was -2.1% (inactive).

As for `COc1ccc(-c2c3c(=O)n(C)c(=O)n(C)c3cn2-c2cc(OC)ccc2OC)cc1`, the inhibition is 11.5% (inactive).

For `COc1cccc(NC(=O)COC(=O)C2C3CC4OC(=O)C2C4C3)c1` (stereo not drawn), the inhibition was 2.1% (inactive).

For `Cc1ccc(OCc2cn3cccnc3n2)cc1`, the inhibition was 12.3% (inactive).

For `COC(=O)c1ccc(N(CC(=O)NC2CCCCC2)C(=O)CNC(=O)c2ccco2)cc1`, the inhibition was -3.6% (inactive).

For `Cc1ccc(-c2nnc(Oc3ccc(NC(=O)c4ccccc4)cc3)c3ccccc23)cc1`, the inhibition is 9.6% (inactive).

`C=CCNC(=O)c1cc2c(=O)n3cc(C)ccc3nc2nc1NCC1CCCO1` (stereo not drawn): the inhibition is 93.3% (active).

Regarding `O=C1NCC(c2ccccc2)C1C(=O)N/N=C/c1ccc(Cl)s1` (stereo not drawn), the inhibition was 5.1% (inactive).

As for `O=C(CCCn1c(=O)[nH]c2ccccc2c1=O)N1CCN(c2ccccn2)CC1`, the inhibition was 3.9% (inactive).

`COCCCNC(=O)c1ccc2c3c(onc13)-c1ccccc1C2=O`: the inhibition was 84.1% (active).

As to `CC(=O)Nc1ccc(S(=O)(=O)NCC(=O)OCC(=O)N2CCc3ccccc32)cc1`, the inhibition was -1.9% (inactive).

In the case of `CNC(=S)NN(c1ccccc1)c1ccccc1`, the inhibition was 5.4% (inactive).

`COc1cc(NC(=O)C2CCN(S(=O)(=O)c3cccnc3)CC2)cc(OC)c1OC`: the inhibition was 8.8% (inactive).

Turning to `CC(c1nnc(SCC(=O)N2CC(=O)Nc3ccccc32)n1Cc1ccccc1)N(C)C` (stereo not drawn), the inhibition was -4.8% (inactive).

On to `COc1ccc(-n2ncc(C(=O)NC3CC3)c2C2CCN(C(=O)OC(C)(C)C)CC2)cc1`, for which the inhibition was 12.4% (inactive).

For the compound `O=C(COc1ccc(Cl)cc1Cl)Nc1ccc(S(=O)(=O)NC2=NCCCCC2)cc1`, the inhibition was 3.6% (inactive).

Turning to `COC(=O)c1cc2c(C)c(C)c3ccccn3c-2c1C(=O)OC`, the inhibition is 12.8% (inactive).

`CCCC(=O)Nc1nc(C)c(C(C)=O)s1`: the inhibition was -16% (inactive).

In the case of `O=C(O)c1cc2c(cc1NC(=O)c1ccccc1OC(F)F)OCCCO2`, the inhibition was -0.6% (inactive).

Turning to `O=C(CC12CC3CC(CC(C3)C1)C2)NC(=S)NCc1ccccc1`, the inhibition was 53% (inactive).

With `CCOC(=O)c1c(C)oc2ccc(O)cc12`, the inhibition was 3.1% (inactive).

As to `CCC(=O)NC(c1ccccc1)c1c(OC(C)=O)ccc2ccccc12` (stereo not drawn), the inhibition is 9.1% (inactive).

With `COc1ccc(N2C(=O)S[C@@H]3CS(=O)(=O)C[C@@H]32)cc1`, the inhibition is 14.8% (inactive).

Turning to `Clc1ccc(-n2nnnc2-c2cnc(-c3ccncc3)nc2-c2cccs2)cc1`, the inhibition was 6.4% (inactive).

Consider `CCn1c(Cn2nnc(-c3ccccc3)n2)nnc1SCC(=O)Nc1ccccc1`, for which the inhibition was -10.2% (inactive).

Take `CSc1ccccc1C(=O)NCc1cccnc1`: the inhibition was -2.4% (inactive).

With `COC(=O)C1=C(C)N(Cc2ccccc2)C(=NCc2cc(OC)c(OC)c(OC)c2)N[C@H]1c1cccc(F)c1`, the inhibition is 8.9% (inactive).

As to `Cc1c(C(=O)NCCN2CCCC(O)C2)oc2c(F)cccc12` (stereo not drawn), the inhibition was 26.6% (inactive).

As to `Cc1cccc(C(=O)Oc2ccc(/C=N/NC(=O)c3ccc(O)cc3)cc2)c1`, the inhibition is 0.3% (inactive).

Take `COc1cc(NC(=O)CN2CCCCC2)c(C)cc1[N+](=O)[O-]`: the inhibition is 10.9% (inactive).

As for `N[C@@H](Cc1cc(I)c(Oc2ccc(O)c(I)c2)c(I)c1)C(=O)O`, the inhibition was 6.9% (inactive) and 99.2% (active).

Consider `CCOCCOC(=O)C1=C(C)NC(=O)NC1c1cc2c(cc1Br)OCO2` (stereo not drawn), for which the inhibition was 5.8% (inactive).
